# Measurements taken from PubChem BioAssay (EPA / NIEHS).
# Results filed as inconclusive are left out. Activity calls are given as the source filed them. The calls were made as follows, unless noted: active = hit-call score of the fitted dose curve at least 0.9, where 1 is the maximum; inactive = score below 0.9.
# Assays:
# [1] = ATG_NFI_CIS: Attagene CIS-FACTORIAL HepG2 Assay for human Nuclear Factor I (NFI) (AID 2282989); settings: HepG2 cis-regulatory reporter, NFI response element transcription; actives raise or lower the signal
# Procedure, shortened: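 After transient transfection of HepG2 with cis-promoter reporter constructs and 24 h dosing, RNA is reverse-transcribed, amplified, 6-FAM end-labelled and HpaI-digested before capillary analysis. Bidirectional curve fitting against DMSO.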
# [2] = molecular target: Myc proto-oncogene protein (Homo sapiens) (UniProt P01106); experiment: ATG_Myc_CIS: Attagene CIS-FACTORIAL HepG2 Assay for human Myelocytomatosis (Myc) Proto-Oncogene Transcription Factor (AID 2282990); settings: HepG2, Attagene cis-reporter transcription factor activity; actives raise or lower the signal
# Chain of Myc proto-oncogene protein (Homo sapiens) (P01106 whole entry, looked up, the tested form may be a part): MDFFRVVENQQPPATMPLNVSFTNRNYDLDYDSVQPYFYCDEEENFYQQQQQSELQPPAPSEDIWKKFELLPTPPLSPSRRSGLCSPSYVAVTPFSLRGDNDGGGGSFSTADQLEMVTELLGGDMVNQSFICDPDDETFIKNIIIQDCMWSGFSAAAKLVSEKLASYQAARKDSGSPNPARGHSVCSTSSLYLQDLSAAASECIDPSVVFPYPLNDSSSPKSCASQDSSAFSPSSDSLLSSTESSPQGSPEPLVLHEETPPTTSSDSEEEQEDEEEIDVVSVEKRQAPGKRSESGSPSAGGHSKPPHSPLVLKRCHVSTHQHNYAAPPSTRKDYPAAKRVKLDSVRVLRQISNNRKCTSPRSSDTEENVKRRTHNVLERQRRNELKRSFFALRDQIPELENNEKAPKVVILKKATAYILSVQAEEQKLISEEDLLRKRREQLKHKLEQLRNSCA
# Procedure, shortened: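 Fluorescence intensity of reporter-specific cDNA fragments, separated by capillary electrophoresis, gives the signal. Transfected HepG2 cells carrying cis-promoter reporter constructs are incubated with compound for 24 h; DMSO serves as baseline.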
# [3] = ATG_NF_kB_CIS: Attagene CIS-FACTORIAL HepG2 Assay for human Nuclear Factor Kappa B (NF-kB) (AID 2282991); settings: HepG2 Attagene cis-factorial NF-kB reporter mRNA; actives raise or lower the signal
# Procedure, shortened: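 Multiplexed cis-reporter assay in transiently transfected HepG2. 24 h treatment; RNA isolated, RT-PCR, labelled fragments resolved by CE. DMSO baseline.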
# [4] = ATG_NRF2_ARE_CIS: Attagene CIS-FACTORIAL HepG2 Assay for human Nuclear Factor Erythroid 2 Related Factor 2 (NFR2) response to Antioxidant Response Elements (ARE) (AID 2282992); settings: HepG2 Attagene ARE/NRF2 reporter, transcription factor activity; actives raise or lower the signal
# Procedure, shortened: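 Endogenous transcription factor activity read out as reporter transcript levels (RT-PCR plus capillary electrophoresis, fluorescence) in transiently transfected HepG2 cells. Measured at 24 h after dosing; gain or loss of signal fitted versus DMSO.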
# [5] = ATG_Oct_MLP_CIS: Attagene CIS-FACTORIAL HepG2 Assay for human Octamer-Binding Transcription Factor (Oct) (AID 2282993); settings: HepG2 Attagene cis-factorial Oct reporter, mRNA; actives raise or lower the signal
# Procedure, shortened: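 Cells of the HepG2 line express promoter-controlled reporter sequences whose mRNA levels, after 24 h treatment, are measured by RT-PCR and capillary electrophoresis. Increases and decreases are scored relative to DMSO.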
# [6] = molecular target: human Peroxisome Proliferator-activated Receptor delta (PPARd), PPARD (gene 5467) (UniProt Q03181); experiment: ATG_PPARd_TRANS: Attagene TRANS-FACTORIAL HepG2 Assay for human Peroxisome Proliferator-activated Receptor delta (PPARd) (AID 2283002; active = hit-call score of the fitted dose curve at least 0.9, where 1 is the maximum)
# Chain of human Peroxisome Proliferator-activated Receptor delta (PPARd), PPARD (gene 5467) (Q03181 whole entry, looked up, the tested form may be a part): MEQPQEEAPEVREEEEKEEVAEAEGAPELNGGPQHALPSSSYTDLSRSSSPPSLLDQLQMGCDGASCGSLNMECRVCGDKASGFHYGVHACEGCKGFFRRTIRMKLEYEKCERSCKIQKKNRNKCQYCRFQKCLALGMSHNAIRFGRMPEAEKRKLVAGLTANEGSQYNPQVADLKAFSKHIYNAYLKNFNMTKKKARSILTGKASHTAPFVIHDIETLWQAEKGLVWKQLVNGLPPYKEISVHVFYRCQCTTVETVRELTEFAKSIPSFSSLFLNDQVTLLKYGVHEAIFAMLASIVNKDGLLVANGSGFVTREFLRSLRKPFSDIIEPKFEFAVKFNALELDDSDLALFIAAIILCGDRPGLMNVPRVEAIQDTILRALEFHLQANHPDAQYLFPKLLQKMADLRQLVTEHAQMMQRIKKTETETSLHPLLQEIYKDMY
# Procedure, shortened: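 Fluorescence from capillary electrophoresis of labelled RT-PCR reporter fragments gives the signal; DMSO sets baseline. Cells: HepG2 transiently carrying GAL4-UAS reporter units plus chimeric nuclear receptor-Gal4 proteins, exposed to chemicals for 24 h.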
# [7] = molecular target: Peroxisome proliferator-activated receptor gamma (Homo sapiens) (UniProt P37231); experiment: ATG_PPARg_TRANS: Attagene TRANS-FACTORIAL HepG2 Assay for human Peroxisome Proliferator-activated Receptor-gamma (PPARg) (AID 2283007; active = hit-call score of the fitted dose curve at least 0.9, where 1 is the maximum)
# Chain of Peroxisome proliferator-activated receptor gamma (Homo sapiens) (P37231 whole entry, looked up): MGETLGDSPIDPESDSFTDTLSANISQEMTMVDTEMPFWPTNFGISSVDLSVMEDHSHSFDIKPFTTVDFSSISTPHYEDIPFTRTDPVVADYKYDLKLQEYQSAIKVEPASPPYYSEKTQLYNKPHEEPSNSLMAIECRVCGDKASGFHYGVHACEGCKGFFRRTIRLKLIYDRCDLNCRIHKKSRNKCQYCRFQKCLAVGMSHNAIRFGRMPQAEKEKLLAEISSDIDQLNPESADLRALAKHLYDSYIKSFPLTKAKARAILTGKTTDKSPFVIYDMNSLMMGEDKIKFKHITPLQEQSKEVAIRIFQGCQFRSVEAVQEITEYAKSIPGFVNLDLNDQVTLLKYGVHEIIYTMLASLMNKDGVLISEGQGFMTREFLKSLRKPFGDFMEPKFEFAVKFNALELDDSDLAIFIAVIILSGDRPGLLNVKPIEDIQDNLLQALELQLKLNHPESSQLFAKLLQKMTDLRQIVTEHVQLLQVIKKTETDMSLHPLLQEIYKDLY
# Procedure, shortened: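 Human hepatoma HepG2, transient MRTU transfection, 24 h treatment. mRNA reporter signal by RT-PCR plus capillary electrophoresis, fluorescence detection; fitted for increase over DMSO negative control.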
# [8] = molecular target: Nuclear receptor subfamily 1 group I member 2 (Homo sapiens) (UniProt O75469); experiment: ATG_PXR_TRANS: Attagene TRANS-FACTORIAL HepG2 Assay for human Pregnane X Receptor (PXR) (AID 2283008; active = hit-call score of the fitted dose curve at least 0.9, where 1 is the maximum)
# Chain of Nuclear receptor subfamily 1 group I member 2 (Homo sapiens) (O75469 whole entry, looked up, the tested form may be a part): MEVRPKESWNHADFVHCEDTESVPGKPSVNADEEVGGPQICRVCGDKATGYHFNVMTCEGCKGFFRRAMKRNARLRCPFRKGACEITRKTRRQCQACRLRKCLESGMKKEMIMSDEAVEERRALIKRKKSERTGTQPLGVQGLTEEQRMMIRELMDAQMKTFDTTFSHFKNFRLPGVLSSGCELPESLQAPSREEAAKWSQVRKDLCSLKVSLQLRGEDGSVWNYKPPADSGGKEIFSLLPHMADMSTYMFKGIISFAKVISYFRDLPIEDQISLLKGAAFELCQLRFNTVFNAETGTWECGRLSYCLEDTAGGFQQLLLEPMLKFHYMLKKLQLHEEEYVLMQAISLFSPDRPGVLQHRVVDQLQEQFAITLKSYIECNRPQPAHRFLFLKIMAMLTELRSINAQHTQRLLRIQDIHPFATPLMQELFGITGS
# Procedure, shortened: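 Transactivation by exogenous PXR–GAL4 fusion measured as reporter transcript induction after 24 h compound treatment of transfected human HepG2 cells. Read-out via RT-PCR and capillary electrophoresis of labelled fragments, fitted upward relative to DMSO.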
# [9] = molecular target: Cellular tumor antigen p53 (Homo sapiens) (UniProt P04637); experiment: ATG_p53_CIS: Attagene CIS-FACTORIAL HepG2 Assay for human p53 Transcription Factor (AID 2282994); settings: HepG2 p53 cis-element reporter, Attagene mRNA; actives raise or lower the signal
# Chain of Cellular tumor antigen p53 (Homo sapiens) (P04637 whole entry, looked up): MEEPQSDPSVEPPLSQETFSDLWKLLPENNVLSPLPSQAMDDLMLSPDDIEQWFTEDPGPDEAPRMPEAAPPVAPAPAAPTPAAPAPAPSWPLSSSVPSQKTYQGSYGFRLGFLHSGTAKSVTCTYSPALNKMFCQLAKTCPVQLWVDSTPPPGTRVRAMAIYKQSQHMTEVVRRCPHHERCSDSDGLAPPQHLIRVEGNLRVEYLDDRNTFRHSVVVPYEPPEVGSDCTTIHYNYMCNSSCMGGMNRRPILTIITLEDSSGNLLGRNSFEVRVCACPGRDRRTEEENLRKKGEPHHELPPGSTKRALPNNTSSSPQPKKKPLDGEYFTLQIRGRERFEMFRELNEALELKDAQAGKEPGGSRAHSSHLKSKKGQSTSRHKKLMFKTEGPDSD
# Procedure, shortened: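 Endogenous p53 activity read in transiently transfected HepG2 from a cis-element-driven reporter transcript after 24 h exposure. RNA reverse-transcribed, PCR-amplified, fluorescently labelled and sized by capillary electrophoresis; gain or loss fitted against DMSO baseline.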
# [10] = BSK_3C_TissueFactor: BioMAP Diversity Plus: 3C Assay for Tissue Factor Biomarker Activity (AID 2282997); settings: BioMAP 3C HUVEC, tissue factor biomarker readout; actives raise or lower the signal
# Procedure, shortened: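 Cells used were primary human umbilical vein endothelial cells. They were dosed with chemical, and after 24 h Tissue Factor was quantified by ELISA. Curves were fitted bidirectionally with DMSO as baseline.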
# [11] = BSK_3C_VCAM1: BioMAP Diversity Plus: 3C Assay for Vascular cell adhesion molecule 1 (VCAM1) Biomarker Activity (AID 2282999); settings: BioMAP 3C HUVEC, VCAM1 ELISA, cytokine-stimulated; actives raise or lower the signal
# Procedure, shortened: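 HUVEC primary cells, 24 h compound exposure; VCAM-1 by ELISA; gain/loss of signal fitted bidirectionally vs DMSO baseline.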
# [12] = BSK_4H_Eotaxin3: BioMAP Diversity Plus: 4H Assay for Eotaxin 3 Biomarker Activity (AID 2283000); settings: primary human endothelial cells (HUVEC); actives raise or lower the signal;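 also: CCL26 protein level quantified by ELISA in parallel with SRB cytotoxicity check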
# Procedure, shortened: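 Endothelial primary cells (human umbilical vein) exposed to compound for 24 h. ELISA detection of Eotaxin-3.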
# [13] = read-out: Intercellular Adhesion Molecule 1 (ICAM1), ICAM1 (gene 3383); experiment: BSK_3C_ICAM1: BioMAP Diversity Plus: 3C Assay for Intercellular Adhesion Molecule 1 (ICAM1) Biomarker Activity (AID 2283003); settings: primary human endothelial cells (HUVEC); actives raise or lower the signal
# Procedure, shortened: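 Using DMSO as baseline, bidirectional curve fitting was applied to ICAM-1 ELISA signals from HUVEC in the 3C system, measured 24 h after compound addition.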
# [14] = molecular target: human Retinoic Acid Receptor beta (RARb), RARB (gene 5915) (UniProt P10826); experiment: ATG_RARb_TRANS: Attagene TRANS-FACTORIAL HepG2 Assay for human Retinoic Acid Receptor beta (AID 2283004; active = hit-call score of the fitted dose curve at least 0.9, where 1 is the maximum)
# Chain of human Retinoic Acid Receptor beta (RARb), RARB (gene 5915) (P10826 whole entry, looked up, the tested form may be a part): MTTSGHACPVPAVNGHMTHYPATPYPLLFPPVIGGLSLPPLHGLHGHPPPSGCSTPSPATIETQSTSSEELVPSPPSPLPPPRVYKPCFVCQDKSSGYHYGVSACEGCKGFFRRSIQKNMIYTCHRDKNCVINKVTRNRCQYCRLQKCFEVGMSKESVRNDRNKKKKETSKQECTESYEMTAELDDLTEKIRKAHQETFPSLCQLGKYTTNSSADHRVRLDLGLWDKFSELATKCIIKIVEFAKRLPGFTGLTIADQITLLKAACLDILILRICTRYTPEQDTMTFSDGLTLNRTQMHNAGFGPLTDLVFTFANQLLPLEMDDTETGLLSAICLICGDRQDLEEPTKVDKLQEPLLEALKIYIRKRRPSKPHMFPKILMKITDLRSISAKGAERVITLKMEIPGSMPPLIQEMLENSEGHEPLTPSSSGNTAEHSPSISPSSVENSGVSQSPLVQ
# Procedure, shortened: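 HepG2, transient MRTU transfection, NR–Gal4 chimera, 24 h treatment; RT-PCR plus CE fluorescence detection of reporter mRNA; gain of signal vs DMSO.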
# [15] = molecular target: Retinoic acid receptor alpha (Homo sapiens) (UniProt P10276); experiment: ATG_RARa_TRANS: Attagene TRANS-FACTORIAL HepG2 Assay for human Retinoic Acid Receptor alpha (RARa) (AID 2283005; active = hit-call score of the fitted dose curve at least 0.9, where 1 is the maximum)
# Chain of Retinoic acid receptor alpha (Homo sapiens) (P10276 whole entry, looked up, the tested form may be a part): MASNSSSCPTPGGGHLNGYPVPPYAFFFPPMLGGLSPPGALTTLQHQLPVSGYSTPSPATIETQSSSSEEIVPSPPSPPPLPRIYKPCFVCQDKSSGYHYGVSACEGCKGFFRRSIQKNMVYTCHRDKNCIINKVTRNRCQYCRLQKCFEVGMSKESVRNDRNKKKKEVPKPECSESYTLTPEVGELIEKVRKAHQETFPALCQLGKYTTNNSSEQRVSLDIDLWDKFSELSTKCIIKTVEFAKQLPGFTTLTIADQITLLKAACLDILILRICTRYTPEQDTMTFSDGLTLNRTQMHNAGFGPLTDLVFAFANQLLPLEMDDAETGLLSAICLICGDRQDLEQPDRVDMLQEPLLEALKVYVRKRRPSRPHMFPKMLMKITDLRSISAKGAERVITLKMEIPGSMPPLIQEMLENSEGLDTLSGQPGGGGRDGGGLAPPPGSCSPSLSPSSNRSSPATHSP
# Procedure, shortened: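 HepG2 transiently transfected with multiplex GAL4-UAS reporter units including a human RARa–GAL4 chimera; 24 h compound exposure. Reporter mRNA quantified by RT-PCR, 6-FAM labeling and capillary electrophoresis; gain of signal versus DMSO.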
# [16] = molecular target: human RAR-related Orphan Receptor beta (RORb), RORB (gene 6096) (UniProt Q92753); experiment: ATG_RORb_TRANS: Attagene TRANS-FACTORIAL HepG2 Assay for human RAR-related Orphan Receptor beta (RORb) (AID 2283010; active = hit-call score of the fitted dose curve at least 0.9, where 1 is the maximum)
# Chain of human RAR-related Orphan Receptor beta (RORb), RORB (gene 6096) (Q92753 whole entry, looked up, the tested form may be a part): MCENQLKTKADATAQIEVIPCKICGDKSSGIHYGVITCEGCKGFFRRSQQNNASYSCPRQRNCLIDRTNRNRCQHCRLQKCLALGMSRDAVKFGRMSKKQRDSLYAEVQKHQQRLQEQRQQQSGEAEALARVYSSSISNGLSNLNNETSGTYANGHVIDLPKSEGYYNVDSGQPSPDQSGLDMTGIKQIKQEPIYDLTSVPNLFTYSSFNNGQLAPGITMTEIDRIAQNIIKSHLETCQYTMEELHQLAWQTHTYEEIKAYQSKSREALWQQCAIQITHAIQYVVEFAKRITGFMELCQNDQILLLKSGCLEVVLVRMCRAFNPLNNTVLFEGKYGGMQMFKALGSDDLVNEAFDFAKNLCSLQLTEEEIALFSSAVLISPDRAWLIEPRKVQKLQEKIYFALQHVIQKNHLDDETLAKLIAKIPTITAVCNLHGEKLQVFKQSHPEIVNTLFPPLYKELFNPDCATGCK
# Procedure, shortened: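 Multiplexed transcription-factor reporter assay: HepG2 cells transiently carrying NR-Gal4/GAL4-UAS constructs, 24 h treatment, mRNA quantified by RT-PCR plus capillary electrophoresis fluorescence; activity scored as induction over DMSO.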
# [17] = molecular target: human Peroxisome Proliferator-activated Receptor alpha (PPARa), PPARA (gene 5465) (UniProt Q07869); experiment: ATG_PPARa_TRANS: Attagene TRANS-FACTORIAL HepG2 Assay for human Peroxisome Proliferator-activated Receptor alpha (PPARa) (AID 2283001; active = hit-call score of the fitted dose curve at least 0.9, where 1 is the maximum)
# Chain of human Peroxisome Proliferator-activated Receptor alpha (PPARa), PPARA (gene 5465) (Q07869 whole entry, looked up, the tested form may be a part): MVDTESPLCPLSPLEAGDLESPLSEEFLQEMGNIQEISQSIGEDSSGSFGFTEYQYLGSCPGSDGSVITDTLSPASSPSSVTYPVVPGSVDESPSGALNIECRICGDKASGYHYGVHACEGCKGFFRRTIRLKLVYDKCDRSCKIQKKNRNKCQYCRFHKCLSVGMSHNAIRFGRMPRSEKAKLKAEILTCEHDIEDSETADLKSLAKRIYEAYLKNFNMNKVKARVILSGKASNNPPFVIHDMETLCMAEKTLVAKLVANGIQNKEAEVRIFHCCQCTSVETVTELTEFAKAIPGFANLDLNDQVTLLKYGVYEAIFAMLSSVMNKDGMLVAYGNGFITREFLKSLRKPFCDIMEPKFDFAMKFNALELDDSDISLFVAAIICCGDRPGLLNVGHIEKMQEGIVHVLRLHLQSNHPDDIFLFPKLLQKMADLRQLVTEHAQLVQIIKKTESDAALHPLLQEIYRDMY
# Procedure, shortened: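 Transient HepG2 transfection, GAL4-UAS reporters, NR-Gal4 chimeras; 24 h compound exposure. Readout: reporter transcripts by RT-PCR, 6-FAM primer extension, HpaI digest, capillary electrophoresis. Positive direction vs DMSO baseline.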
# [18] = molecular target: human Retinoic Acid Receptor gamma (RARg), RARG (gene 5916) (UniProt P13631); experiment: ATG_RARg_TRANS: Attagene TRANS-FACTORIAL HepG2 Assay for human Retinoic Acid Receptor gamma (RARg) (AID 2283009; active = hit-call score of the fitted dose curve at least 0.9, where 1 is the maximum)
# Chain of human Retinoic Acid Receptor gamma (RARg), RARG (gene 5916) (P13631 whole entry, looked up, the tested form may be a part): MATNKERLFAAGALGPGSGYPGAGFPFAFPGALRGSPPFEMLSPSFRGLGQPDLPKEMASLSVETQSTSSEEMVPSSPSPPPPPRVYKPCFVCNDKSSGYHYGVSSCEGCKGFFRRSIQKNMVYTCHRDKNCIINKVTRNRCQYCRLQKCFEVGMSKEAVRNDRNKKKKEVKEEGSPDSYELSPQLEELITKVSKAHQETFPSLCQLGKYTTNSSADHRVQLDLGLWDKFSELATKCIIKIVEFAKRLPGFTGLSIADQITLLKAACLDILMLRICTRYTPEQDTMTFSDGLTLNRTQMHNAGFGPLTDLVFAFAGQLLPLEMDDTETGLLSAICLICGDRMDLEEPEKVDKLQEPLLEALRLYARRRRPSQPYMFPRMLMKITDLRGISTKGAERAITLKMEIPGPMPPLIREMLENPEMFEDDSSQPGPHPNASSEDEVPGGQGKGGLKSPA
# Procedure, shortened: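 Gain-of-signal relative to DMSO is reported from fluorescent capillary electrophoresis of RT-PCR reporter products. These came from HepG2 cells expressing transfected RARg-GAL4 chimeras with UAS reporters, harvested 24 h after dosing.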
smiles,measurement,setting,value
Cc1ccccc1C(=O)Nc1cccc(OC(C)C)c1,outcome,[1],inactive
same,outcome,[2],inactive
same,outcome,[3],inactive
same,AC50,[4],57.3 µM (active)
same,outcome,[5],inactive
same,outcome,[6],inactive
same,AC50,[7],27.9 µM (active)
same,AC50,[8],2.62 µM (active)
O=[N+]([O-])c1ccc(O)c([N+](=O)[O-])c1,outcome,[1],inactive
same,outcome,[2],inactive
same,outcome,[3],inactive
same,outcome,[4],inactive
same,outcome,[9],inactive
same,outcome,[10],inactive
same,outcome,[11],inactive
same,outcome,[12],inactive
same,outcome,[13],inactive
same,outcome,[14],inactive
same,outcome,[15],inactive
same,outcome,[7],inactive
O=C(O)Cc1ccccc1,outcome,[1],inactive
same,outcome,[2],inactive
same,outcome,[3],inactive
same,AC50,[4],25.9 µM (active)
same,outcome,[5],inactive
same,outcome,[14],inactive
same,outcome,[15],inactive
same,outcome,[7],inactive
same,outcome,[8],inactive
same,outcome,[16],inactive
CCOC(=O)Nc1cccc(OC(=O)Nc2ccccc2)c1,outcome,[1],inactive
same,outcome,[2],inactive
same,outcome,[3],inactive
same,AC50,[4],17.2 µM (active)
same,outcome,[9],inactive
same,outcome,[6],inactive
same,outcome,[15],inactive
same,outcome,[7],inactive
same,outcome,[8],inactive
Cc1cc(Cl)ccc1O[C@H](C)C(=O)O,outcome,[1],inactive
same,outcome,[2],inactive
same,outcome,[3],inactive
same,outcome,[4],inactive
same,outcome,[9],inactive
same,outcome,[17],inactive
same,outcome,[6],inactive
same,AC50,[7],37.4 µM (active)
same,outcome,[8],inactive
same,outcome,[16],inactive
CCC(C)c1cccc(C(C)CC)c1O (stereo not given),outcome,[1],inactive
same,outcome,[2],inactive
same,outcome,[3],inactive
same,AC50,[4],18 µM (active)
same,outcome,[5],inactive
same,outcome,[6],inactive
same,outcome,[14],inactive
same,outcome,[15],inactive
same,outcome,[7],inactive
same,AC50,[8],4.53 µM (active)
same,outcome,[18],inactive
O=C1CCCN1,outcome,[1],inactive
same,outcome,[2],inactive
same,outcome,[3],inactive
same,outcome,[4],inactive
same,outcome,[5],inactive
same,outcome,[6],inactive
same,outcome,[7],inactive
OCC(O)CCl (stereo not given),outcome,[1],inactive
same,outcome,[2],inactive
same,outcome,[3],inactive
same,outcome,[4],inactive
same,outcome,[9],inactive
same,outcome,[6],inactive
same,outcome,[7],inactive
same,outcome,[8],inactive
same,outcome,[16],inactive
C=CCc1ccc(OC)cc1,outcome,[1],inactive
same,outcome,[2],inactive
same,outcome,[3],inactive
same,outcome,[4],inactive
same,outcome,[5],inactive
same,outcome,[17],inactive
same,outcome,[7],inactive
O=[N+]([O-])c1c(Cl)c(Cl)cc(Cl)c1Cl,outcome,[1],inactive
same,outcome,[2],inactive
same,outcome,[3],inactive
same,AC50,[4],57.3 µM (active)
same,outcome,[5],inactive
same,outcome,[17],inactive
same,outcome,[6],inactive
same,outcome,[14],inactive
same,outcome,[15],inactive
same,AC50,[7],0.905 µM (active)
same,outcome,[8],inactive
same,outcome,[18],inactive
CC(=O)C=C(C)C,outcome,[1],inactive
same,outcome,[2],inactive
same,outcome,[3],inactive
same,outcome,[4],inactive
same,outcome,[5],inactive
same,outcome,[17],inactive
same,outcome,[14],inactive
same,outcome,[8],inactive
same,outcome,[18],inactive
same,outcome,[16],inactive
